A short description of assay [1]: Nuclear factor erythroid 2-related factor 2/antioxidant responsive element (Nrf2/ARE) small molecule agonists: qHTS cell viability counter screen in human keratinocytes (AID 1919968; active = well fitted curve in the direction sought with a large enough effect in the repeat runs; an effect the other way counts as inactive or inconclusive; also: nearly all actives have a fitted effect of over 55% in size). The essentials: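 Seed 1,500 KeratinoSens cells per well, then incubate 5 h at 37 C/5% CO2. Add compounds in DMSO and incubate 23 h. Add CellTiter-Fluor, wait 1 h and read fluorescence.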

A short description of assay [2]: Nuclear factor erythroid 2-related factor 2/antioxidant responsive element (Nrf2/ARE) small molecule agonists: luciferase reporter gene qHTS assay in human keratinocytes (AID 1919969). Also: nearly all actives have a fitted effect of over 35% in size. Also: potency is read from the fitted curve at half-maximal effect.
The target of assay [3] is Gonadotropin-releasing hormone receptor (Homo sapiens) (UniProt P30968). The assay is described as follows: Human gonadotropin-releasing hormone receptor (GnRHR) small molecule agonists, calcium flux assay in GnRHR-HEK293 cells (AID 1920063). Also: nearly all actives have a fitted effect of over 35% in size. Also: potency is read from the fitted curve at half-maximal effect. The essentials:
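Cells: HEK293 stably expressing human GnRHR. Steps: overnight (18 h) culture, 1 h calcium dye loading at 37 C, compound addition, kinetic fluorescence read at 480/540 nm. Each compound tested at 15 concentrations in triplicate.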

Assay [4] concerns the target KiSS-1 receptor (Homo sapiens) (UniProt Q969F8). The experiment in a line: Human kisspeptin (KISS1R) small molecule agonists, calcium flux assay in KISS1R-HEK293 cells (AID 1920064; active = well fitted curve in the direction sought with a large enough effect in the repeat runs; an effect the other way counts as inactive or inconclusive). The gist of the method: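 Cells plated and incubated 18 h; dye added, 1 h at 37 C; compounds in DMSO pinned in; signal read at 480/540 nm every second for 3 min. Each compound tested at 15 concentrations in triplicate.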

A short description of assay [5]: G protein-coupled receptor (GPCR) small molecule agonists, calcium flux assay: HEK293 wild type cell line counter screen (AID 1920065). The essentials:
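Counter-screen of the Tox21 10K library for non-specific calcium release: dye-loaded cells received compounds in DMSO and were monitored by kinetic fluorescence (480/540 nm, 3 min). Fifteen concentrations, run in triplicate.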

Assay [6] is described as follows: p53 small molecule agonists, cell-based qHTS assay with human liver microsomes (AID 1963577). The essentials: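 In this qHTS, p53 response-element beta-lactamase cells receive test compound together with a microsome/NADPH activating system (0.5 mg/mL final each) and are incubated 16 h at 37 C before LiveBLAzer fluorescence detection.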
Assay [7] is described as follows: p53 small molecule agonists, cell-based qHTS assay with rat liver microsomes (AID 1963578). The essentials:
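Agonist mode in p53RE-bla reporter cells, with compounds co-incubated 16 h at 37 C alongside 0.5 mg/mL rat liver microsomes and 0.5 mg/mL NADPH (final), followed by a 2 h LiveBLAzer detection step.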

Assay [8] in a line: p53 small molecule agonists, cell-based qHTS assay with human liver microsomes: qHTS cell viability counter screen (AID 1963579). Also: nearly all actives have a fitted effect of over 45% in size. The gist of the method:
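Metabolically activated exposure: compounds, human liver microsomes and NADPH (0.5 mg/mL final apiece) were added to p53RE-bla cells seeded 5 h earlier, left 16 h at 37 C, and then assessed for viability by CellTiter-Glo luminescence.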

A short description of assay [9]: p53 small molecule agonists, cell-based qHTS assay with rat liver microsomes: qHTS cell viability counter screen (AID 1963580). Also: nearly all actives have a fitted effect of over 45% in size. The gist of the method:
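In HCT-116 cells carrying a p53 response element-bla reporter, compounds were metabolically activated in situ by rat liver microsomes with NADPH over 16 h. Cell ATP content then served as the cytotoxicity measure.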

Assay [10] can be described thus: p53 small molecule agonists, cell-based qHTS assay (AID 1963582; active = well fitted activation curve with a large enough effect in the signal ratio in the repeat runs, not every such curve was filed as active; the % refers to the signal ratio). The essentials: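 Quantitative HTS in p53RE-bla cells: after a 5 h settling period, compounds delivered in DMSO were left on cells for 16 h at 37 C, and reporter induction was measured as fluorescence following 2 h substrate loading.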
For assay [11], the target named is 5-hydroxytryptamine receptor 2A (Homo sapiens) (UniProt P28223). The assay is described as follows: 5-hydroxytryptamine receptor 2A (HTR2A) small molecule antagonists, cell-based qHTS assay (AID 1963586). Also: nearly all actives have a fitted effect of over 45% in size. The gist of the method:
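Antagonist-mode intracellular calcium assay: DOI (4 nM) added after 5 min compound pre-incubation at room temperature to dye-loaded HTR2A-CHO cells. Fluorescence followed for 3 min, sampled every second.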

The nature of assay [12]: cAMP Responsive Elements (CRE) small molecule agonists, cell-based qHTS assay (AID 1963590). The essentials: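 Agonist mode qHTS in CRE-bla HEK 293T cells: compounds dosed from DMSO for 3 h at 37 C/5% CO2, followed by LiveBLAzer B/G FRET substrate for 2 h at room temperature.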
Assay [13] is described as follows: cAMP Responsive Elements (CRE) small molecule antagonists, cell-based qHTS assay (AID 1963591; active = well fitted inhibition curve with a large enough effect in the signal ratio in the repeat runs, not every such curve was filed as active; the % refers to the signal ratio). The gist of the method: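 Antagonist mode: test compounds are co-incubated with the adenylyl cyclase activator NKH477 (0.25 uM final) on CRE-bla HEK293T cells for 3 h at 37 °C, followed by LiveBLAzer substrate loading.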
The target in assay [14] is D(2) dopamine receptor (Homo sapiens) (UniProt P14416). The assay is described as follows: Dopamine D2 receptor (DRD2) small molecule agonists, cell-based qHTS assay (AID 1963594). Also: nearly all actives have a fitted effect of over 35% in size. The gist of the method: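 HEK293 cells stably expressing DRD2 were cultured 24 h at 37 C, then given Ro20-1724 (0.1 mM final) and compounds for 10 min at room temperature. NKH477 (200nM) was then added for 30 min. cAMP was read by HTRF.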

For assay [15] the target is unchanged. The assay is described as follows: Dopamine D2 receptor (DRD2) small molecule antagonists, cell-based qHTS assay (AID 1963595; active = well fitted inhibition curve with a large enough effect in the signal ratio in the repeat runs, with a control signal flat; the % refers to the signal ratio; also: potency is read from the fitted curve at half-maximal effect). The gist of the method:
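In this cell-based antagonist screen, compounds act for 10 min at room temperature before a 30 min challenge with 12 nM quinpirole and 200 nM NKH477. cAMP is quantified by HTRF competition in DRD2-HEK293 cells containing 0.1 mM Ro20-1724.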

The target of assay [16] is Muscarinic acetylcholine receptor M1 (Homo sapiens) (UniProt P11229). The experiment in a line: Cholinergic receptor muscarinic 1 (CHRM1) small molecule antagonists, cell-based qHTS assay (AID 1963588). Also: nearly all actives have a fitted effect of over 40% in size. The gist of the method:
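CHRM1-CHO calcium-flux assay, antagonist mode. Cells were seeded 18 h, dye-loaded 1 h at 37 C and given compound for 5 min at RT, then acetylcholine was added at 50nM. FDSS fluorescence was read 3 min; 15 concentrations, three runs.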

Assay [17] shares this target. The experiment in a line: Cholinergic receptor muscarinic 1 (CHRM1) small molecule agonists, cell-based qHTS assay (AID 1963589). Also: nearly all actives have a fitted effect of over 35% in size. The essentials:
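Agonist-mode qHTS in CHO cells stably carrying human muscarinic M1. Intracellular calcium is tracked by fluorescence every second after compound transfer; each compound runs at 15 concentrations in three independent runs.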

Assay [18] addresses 5-hydroxytryptamine receptor 2A (Homo sapiens) (UniProt P28223). The experiment in a line: 5-hydroxytryptamine receptor 2A (HTR2A) small molecule agonists, cell-based qHTS assay (AID 1963587). Also: nearly all actives have a fitted effect of over 30% in size. The essentials:
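HTR2A-CHO cells, plated 18 h at 37 C/5% CO2, dye-loaded 1 h at 37 C; compounds in DMSO added by pin tool (agonist mode). Intracellular calcium flux read as kinetic fluorescence on FDSS over 2 min at 1 s intervals.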

Assay [19] deals with Beta-2 adrenergic receptor (Homo sapiens) (UniProt P07550). The experiment in a line: Adrenergic beta2 receptor (ADRB2) small molecule antagonists, cell-based qHTS assay (AID 1963592). Also: series mostly up to about 92 µM; nearly all actives have a fitted effect of over 50% in size. The essentials: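 Cells (CHO, stable ADRB2 overexpression) incubated 18-20hr at 37C; compounds added from DMSO; agonist mix (1nM isoproterenol, 100uM IBMX, 25uM Ro-20-1724) added; 0.5hr RT; d2-cAMP and anti-cAMP-cryptate added; 1hr RT; 665/615 nm read.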

Assay [20] in a line: p53 small molecule agonists, cell-based qHTS assay: qHTS cell viability counter screen (AID 1963581). Also: nearly all actives have a fitted effect of over 45% in size. The gist of the method:
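Cells: HCT-116 with p53 response element-driven beta-lactamase. Treatment: 16 h, 37 C, compounds in DMSO. Read: CellTiter-Glo luminescence after 30 min RT.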

SMILES strings stand for the structures. Values without a mark were called inactive. Results filed as inconclusive are left out. The source made the active and inactive calls. Unless noted, calls follow the shape of the full dose curve.

Chain of KiSS-1 receptor (Homo sapiens) (Q969F8 whole entry, looked up): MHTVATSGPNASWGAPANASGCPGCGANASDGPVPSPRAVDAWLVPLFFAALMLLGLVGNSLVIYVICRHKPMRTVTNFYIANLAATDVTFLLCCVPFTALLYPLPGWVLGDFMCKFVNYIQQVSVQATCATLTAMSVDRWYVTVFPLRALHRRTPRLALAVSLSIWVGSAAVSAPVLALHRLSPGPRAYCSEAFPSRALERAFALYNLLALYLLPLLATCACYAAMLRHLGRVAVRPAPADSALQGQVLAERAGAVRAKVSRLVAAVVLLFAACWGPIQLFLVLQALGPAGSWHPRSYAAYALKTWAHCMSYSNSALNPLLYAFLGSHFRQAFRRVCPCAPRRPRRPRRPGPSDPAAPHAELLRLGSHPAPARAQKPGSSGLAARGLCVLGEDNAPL
Chain of Muscarinic acetylcholine receptor M1 (Homo sapiens) (P11229 whole entry, looked up): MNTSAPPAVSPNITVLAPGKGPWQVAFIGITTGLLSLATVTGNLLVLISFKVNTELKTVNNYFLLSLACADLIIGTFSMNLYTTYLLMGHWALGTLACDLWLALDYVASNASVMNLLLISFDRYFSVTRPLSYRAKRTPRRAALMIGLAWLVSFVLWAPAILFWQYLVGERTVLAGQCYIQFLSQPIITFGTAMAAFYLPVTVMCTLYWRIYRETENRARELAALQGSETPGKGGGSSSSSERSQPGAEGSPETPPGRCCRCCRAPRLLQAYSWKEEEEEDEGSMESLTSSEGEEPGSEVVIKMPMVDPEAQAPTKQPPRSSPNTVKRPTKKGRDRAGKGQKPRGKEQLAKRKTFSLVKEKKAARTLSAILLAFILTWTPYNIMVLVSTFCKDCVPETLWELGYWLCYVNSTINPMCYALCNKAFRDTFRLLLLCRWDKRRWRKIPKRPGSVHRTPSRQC
Chain of D(2) dopamine receptor (Homo sapiens) (P14416 whole entry, looked up): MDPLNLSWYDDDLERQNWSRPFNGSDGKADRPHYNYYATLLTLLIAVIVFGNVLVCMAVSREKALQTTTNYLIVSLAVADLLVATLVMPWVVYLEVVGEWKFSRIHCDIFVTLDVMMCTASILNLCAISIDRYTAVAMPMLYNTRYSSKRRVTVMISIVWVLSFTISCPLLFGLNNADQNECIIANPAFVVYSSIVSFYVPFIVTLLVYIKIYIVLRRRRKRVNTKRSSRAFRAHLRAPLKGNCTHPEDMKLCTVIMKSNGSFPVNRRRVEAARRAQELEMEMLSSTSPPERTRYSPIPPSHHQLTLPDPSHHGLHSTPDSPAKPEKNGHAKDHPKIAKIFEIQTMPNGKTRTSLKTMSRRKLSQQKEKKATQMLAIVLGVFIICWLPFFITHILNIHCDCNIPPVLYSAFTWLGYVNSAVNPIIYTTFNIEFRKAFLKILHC
Chain of Gonadotropin-releasing hormone receptor (Homo sapiens) (P30968 whole entry, looked up): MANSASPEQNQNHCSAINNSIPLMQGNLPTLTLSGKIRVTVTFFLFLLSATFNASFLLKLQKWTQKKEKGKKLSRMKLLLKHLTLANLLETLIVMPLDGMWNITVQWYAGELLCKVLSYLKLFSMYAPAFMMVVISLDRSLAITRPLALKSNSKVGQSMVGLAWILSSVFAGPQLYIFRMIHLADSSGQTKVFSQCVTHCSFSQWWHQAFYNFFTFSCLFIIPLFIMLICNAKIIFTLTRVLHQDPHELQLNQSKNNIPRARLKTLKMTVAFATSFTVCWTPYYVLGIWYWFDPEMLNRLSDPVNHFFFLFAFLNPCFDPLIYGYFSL
Chain of Beta-2 adrenergic receptor (Homo sapiens) (P07550 whole entry, looked up): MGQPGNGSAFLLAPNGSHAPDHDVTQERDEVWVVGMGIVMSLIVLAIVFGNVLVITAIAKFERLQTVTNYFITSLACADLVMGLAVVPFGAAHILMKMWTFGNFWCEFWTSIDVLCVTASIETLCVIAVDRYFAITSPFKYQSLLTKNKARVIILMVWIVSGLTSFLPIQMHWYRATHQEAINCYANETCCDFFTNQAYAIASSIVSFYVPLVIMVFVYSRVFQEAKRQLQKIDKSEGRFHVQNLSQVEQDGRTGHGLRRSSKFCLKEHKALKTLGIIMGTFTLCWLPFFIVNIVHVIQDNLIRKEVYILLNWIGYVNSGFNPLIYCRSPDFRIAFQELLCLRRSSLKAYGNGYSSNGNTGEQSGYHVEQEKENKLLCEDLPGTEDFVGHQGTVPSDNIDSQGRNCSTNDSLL
Chain of 5-hydroxytryptamine receptor 2A (Homo sapiens) (P28223 whole entry, looked up): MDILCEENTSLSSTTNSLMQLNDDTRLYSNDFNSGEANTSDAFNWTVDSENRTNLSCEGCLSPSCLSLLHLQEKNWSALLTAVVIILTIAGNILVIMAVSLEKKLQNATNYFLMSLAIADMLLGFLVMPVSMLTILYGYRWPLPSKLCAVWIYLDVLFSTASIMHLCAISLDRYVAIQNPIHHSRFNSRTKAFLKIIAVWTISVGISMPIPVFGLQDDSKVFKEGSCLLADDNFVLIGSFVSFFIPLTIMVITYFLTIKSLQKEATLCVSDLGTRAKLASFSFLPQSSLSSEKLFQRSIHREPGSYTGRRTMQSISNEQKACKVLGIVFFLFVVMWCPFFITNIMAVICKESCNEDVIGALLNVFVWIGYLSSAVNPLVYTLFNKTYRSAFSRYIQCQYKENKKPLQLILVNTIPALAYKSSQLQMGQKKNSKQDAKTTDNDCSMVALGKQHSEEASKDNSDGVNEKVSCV

For the molecule `CC(=O)OCC[N+](C)(C)C`, the Potency result in assay [1], in [2], in assay [6], in [7], in assay [8] and in [9] was “inactive” in each case. Moreover, the Potency entry in [10], in assay [11], in [12], in assay [13], in assay [14] and in [15] was “inactive” throughout. Besides, in assay [3], the Potency was 6.01 µM (active). For the same molecule, the result in assay [4] and in [5] was inactive.
For `CN1CCC(=C2c3ccccc3C=Cc3ccccc32)CC1`, the Potency entry in [1], in [2], in assay [3], in assay [6], in assay [7] and in assay [8] was “inactive” throughout. Further, the Potency result in assay [9], in assay [10], in assay [12], in assay [13] and in assay [14] was “inactive” in each case. Further, the result in [4] and in assay [5] was inactive. Also, in assay [15], the Potency is 13.3 µM (active).
Consider `CCc1cc(Cl)c(OC)c(C(=O)NC[C@@H]2CCCN2CC)c1O`, for which the Potency result in assay [1], in assay [2], in assay [3], in assay [6], in assay [7] and in assay [8] was “inactive” throughout. For the same molecule, the Potency entry in assay [9], in [10], in [16], in assay [17], in [12] and in assay [13] was “inactive” throughout. For the same molecule, in [14], the Potency result was “inactive”. The result in assay [4] and in [5] was inactive. Moreover, the Potency in assay [15] is 0.0033 µM (active).
For `CC(C)(O)c1coc(S(=O)(=O)NC(=O)Nc2c3c(cc4c2CCC4)CCC3)c1`, the Potency entry in assay [1], in [3], in assay [6], in [7], in assay [8] and in [9] was “inactive” each time. The Potency entry in [10], in assay [18], in assay [16], in assay [17], in [13] and in [19] was “inactive” each time. The Potency entry in [14] and in assay [15] was “inactive” in each case. Moreover, the Potency in assay [2] was 61.1 µM (active). The outcome in assay [4] and in assay [5] was inactive.
With `Nc1nnc(-c2cccc(Cl)c2Cl)c(N)n1`, the Potency entry in assay [1], in assay [2], in assay [3], in assay [6], in assay [7] and in [8] was “inactive” in each case. In addition, the Potency entry in assay [9], in assay [10], in assay [12], in assay [13], in assay [14] and in assay [15] was “inactive” in each case. Further, the result in assay [4] and in [5] was inactive.
For `NCCCC[C@H](N[C@@H](CCc1ccccc1)C(=O)O)C(=O)N1CCC[C@H]1C(=O)O`, the Potency result in [1], in assay [2], in [3], in [6], in assay [7] and in assay [8] was “inactive” throughout. The Potency entry in [9], in assay [12], in assay [13], in [19], in assay [14] and in [15] was “inactive” in each case. For the same molecule, the result in [4] and in assay [5] was inactive.
`O=C(O)C(O)[C@H](O)[C@@H](O)[C@H](O)[C@H](O)CO` (stereo partly specified): the Potency entry in [1], in assay [2], in [3], in [6], in assay [7] and in [8] was “inactive” throughout. Also, the Potency entry in assay [20], in assay [10], in [11], in assay [18], in assay [16] and in [17] was “inactive” each time. In addition, the Potency entry in [12], in assay [13], in assay [19], in assay [14] and in [15] was “inactive” in each case. Besides, the result in [4] and in [5] was inactive.
As for `CCCCC1=NC2(CCCC2)C(=O)N1Cc1ccc(-c2ccccc2-c2nn[nH]n2)cc1`, the Potency entry in [1], in assay [2], in [3], in [6], in assay [7] and in assay [8] was “inactive” throughout. The Potency entry in [9], in [19], in assay [14] and in assay [15] was “inactive” throughout. The outcome in assay [4] and in [5] was inactive.

Values taken from PubChem BioAssay (Tox21).
